Records with an inconclusive call do not appear. A call without a number means that no potency is given here. Active and inactive are the calls of the source. Calls follow the shape of the dose curve; as a rule, active = well fitted cell-killing curve with a large enough effect; inconclusive = small, poorly fitted or top-dose-only effect, or effect the other way; inactive = flat fitted curve, though single readings scatter.
Potency is read from the fitted curve at half-maximal effect.

This test in a line: qHTS of pediatric cancer cell lines to identify multiple opportunities for drug repurposing: Confirmatory screen for control Hh wild type fibroblast cells (AID 1347121). Also: nearly all actives have a fitted effect of over 70% in size. As to conditions: viability qHTS; series mostly up to 45.9 µM. From the text:
Drug repurposing or repositioning has been offered as a strategy for drug development in oncology programs. This approach has special potential for childhood cancers and other rare or orphan diseases, where the expected return on new drug development has been a disincentive to pharmaceuticals.
In this project we exploit the poly-pharmacology of drugs to discover new indications via phenotypic screening of a panel of 19 well-characterized cell lines derived from solid tumors seen in children and adolescents. The goal is to identify approved drugs with previously unrecognized anticancer properties that has the potential to reveal new mechanisms and biological processes involved in carcinogenesis or drug resistance. We employed a titration-based paradigm (quantitative high-throughput screening or qHTS), where all compounds were tested at multiple concentrations for their effect on cell viability. Concentration-response curves (CRCs) were derived directly from the primary screen, and both potency and efficacy values were used to identify compounds with robust bioactivity profiles. We screened the NIH Chemical Genomics Center (NCGC) Pharmaceutical Collection (NPC) and Mechanism Interrogation Plate (MIPE) small molecule collections of approved and investigational compounds against these cell lines; and measured metabolically active cells after 48 hours of compound treatment as a proxy for cell viability.
Assay Submitter: Nathalia J. Martinez, National Center for Advancing Translational Sciences, National Institutes of Health, Rockville, MD, USA; email: natalia.martinez@nih.gov
[1] Shen, M et al. Quantitative high-throughput phenotypic screening of pediatric cancer cell lines identifies multiple opportunities for drug repurposing. Oncotarget 2017 Dec 19;9(4):4758-4772. PMID 29435139.
The cells were obtained from University of North Carolina (UNC), Pediatric Preclinical Testing Program (PPT), and Coriell Institute (CI).
qHTS cell viability assay:
Cells were assayed in growth media at a density of 500-1,000 cells/well. Five microliters of cells were dispensed into 1,536-well, white, solid-bottom, TC-treated plates (Greiner Bio One) using a multidrop dispenser and incubated at 37 degrees C, 5% CO2, under a humidified atmosphere for 5 hours. Twenty-three nanoliters of compounds and controls (neutral control DMSO or positive control bortezomib at final concentration of 2.3 µM) were subsequently transferred by Kalypsys pintool. For primary screens, the MIPE collection was tested at 11-point dilutions (final concentrations range from 0.78 nM to 46 µM) and the NPC collection at 8-point dilutions (final concentrations range from 0.59 nM to 46 µM). Compounds tested in follow-up screens were assayed at 11-point dilutions. Cells were incubated for 48 hours, followed by addition of 3 µL of CellTiter-Glo (Promega). After a 15 min incubation at room temperature, samples were analyzed for luminescence intensity using a ViewLux High-throughput CCD imager equipped with clear filters.
Consider `C=C[C@@]1(C)CC(=O)[C@]2(O)[C@@]3(C)[C@@H](O)CCC(C)(C)[C@@H]3[C@H](O)[C@H](OC(C)=O)[C@@]2(C)O1`, for which the Potency entry is “inactive”.

On to `Nc1nc(Cl)nc2c1ncn2[C@@H]1O[C@H](CO)[C@@H](O)[C@@H]1F`, for which the Potency result was “inactive”.

With `CCN[C@@H]1C[C@H](N)[C@@H](OC2OC(CN)=CCC2N)[C@H](O)[C@H]1O[C@H]1OC[C@](C)(O)[C@H](NC)[C@H]1O` (stereo partly specified), the activity, negative = cytotoxic is 8.41% [at 0.556 µM] (inactive).

As for `O=[N+]([O-])c1ccc(/C=N\O)o1`, the Potency entry is “inactive”.

Regarding `CC1CCc2c(N3CCC(O)CC3)c(F)cc3c(=O)c(C(=O)O)cn1c23` (stereo unspecified), the Potency result was “inactive”.

Regarding `COc1ccc(C(=O)c2ccccc2)c(O)c1`, the Potency entry is “inactive”.

For `CCN(CC)CCOc1ccc2c(c1)C(=O)c1cc(OCCN(CC)CC)ccc1-2`, the Potency result is “inactive”.

For `CCCCCCCCCCC[C@@H](C[C@@H]1OC(=O)[C@H]1CCCCCC)OC(=O)[C@H](CC(C)C)NC=O`, the Potency result is “inactive”.

For the compound `O=C(Oc1cccc2cccnc12)c1ccccc1`, the Potency entry was “inactive”.

For the compound `O=C(CCCN1CC=C(n2c(=O)[nH]c3ccccc32)CC1)c1ccc(F)cc1`, the Potency result is “inactive”.

Consider `CCN1/C(=C/C=C/c2sc3ccccc3[n+]2CC)Sc2ccccc21`, for which the Potency was 465 nM (active).
